GDH-TPI counter = inhibits GDH-TPI coupling enzymes, artifact for Mtb FBA screen | GDH-TPI coupled enzyme counterscreen, NADH absorbance | hit rate 1.2% among 360,000 | inhibition, % at 4.8 µM; in the data active = inhibition above about 30%;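 note: 0% = DMSO wells and 100% = wells lacking the enzyme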
RecA splice inh = Mtb RecA intein splicing inhibition; cell-free RecA intein splicing, fluorescence; inhibition, % (concentration not given with the values); hit rate 0.75% among 290,000; AID 2221; in the data active = inhibition above about 30%;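 note: 0% = vehicle wells and 100% = reference inhibitor control wells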
FBA Mtb inh = Mtb fructose-bisphosphate aldolase inhibition | hit rate 2.3% among 360,000 | AID 588726 | inhibition, % at 1 µM | P9WQA3 | purified M. tuberculosis FBA, fluorescence read-out; in the data active = inhibition above about 27%;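 note: 0% = vehicle and 100% = reference inhibitor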
Mtb UGM inh = inhibitors of M. tuberculosis UDP-galactopyranose mutase; P9WIQ1; purified UGM, fluorescence polarization probe displacement; inhibition, % at 10 µM; hit rate 0.06% among 320,000; in the data active = inhibition above about 10%, passing the limit was not always enough
Mtb betalactam = beta-lactam sensitization of Mtb H37Rv. inhibition, % at 25 µM. AID 434955. hit rate 0.27% among 330,000. M. tuberculosis H37Rv growth with meropenem, percent inhibition;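 note: growth measured after seven days incubation then overnight dye step; 0% = bacteria only wells and 100% = bacteria with antibiotic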
Rv3671c inh = inhibitors of M. tuberculosis serine protease Rv3671c | inhibition, % at 5.96 µM | hit rate 0.048% among 320,000 | AID 2606; in the data active = inhibition above about 38%;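 note: extracellular domain of Rv3671c used as enzyme; 0% = enzyme with DMSO and 100% = no enzyme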
Target sequence (P9WHR9 whole entry, looked up, the tested form may be a part): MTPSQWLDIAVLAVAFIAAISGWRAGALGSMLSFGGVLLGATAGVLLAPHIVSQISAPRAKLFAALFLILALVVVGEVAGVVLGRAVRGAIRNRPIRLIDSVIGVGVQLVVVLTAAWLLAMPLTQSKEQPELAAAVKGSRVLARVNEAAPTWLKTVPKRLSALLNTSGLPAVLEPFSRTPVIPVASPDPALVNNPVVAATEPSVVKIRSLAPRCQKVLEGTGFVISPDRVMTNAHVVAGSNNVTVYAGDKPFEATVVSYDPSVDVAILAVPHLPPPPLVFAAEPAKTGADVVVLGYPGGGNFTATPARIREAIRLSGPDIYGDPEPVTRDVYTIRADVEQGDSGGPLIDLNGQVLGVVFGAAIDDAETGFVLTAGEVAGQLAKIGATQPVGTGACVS
GFP chromophore = counter-screen: blocks GFP chromophore formation | shares compounds with RecA splice inh | cell-free GFP chromophore formation, fluorescence | EC50, µM | hit rate 83% among 2,100 | AID 434968
* marks the source's active call; other numbers are inactive results; ? = inconclusive; . = not tested or not shown. The list is not random: actives were taken first. Their share in the collection is about 4%. Unless noted, the rule behind the calls is not given here.

SMILES | GDH-TPI counter | RecA splice inh | FBA Mtb inh | Mtb UGM inh | Mtb betalactam | Rv3671c inh | GFP chromophore
CN(CCO)c1cc(Sc2nc3ccccc3s2)c2nonc2c1[N+](=O)[O-] | 19 | 94* | -4 | 1 | ? | -8 | 1.4*
CC(Cc1nnc(N)s1)c1ccccc1 (stereo unspecified) | 4 | 1 | -1 | 2 | -8 | 1 | .
Cc1ccc(Cl)cc1NC(=O)CN1CCN(S(=O)(=O)N2CCC(C)CC2)CC1 | -2 | 0 | 1 | 1 | -7 | 3 | .
COc1ccc(OCc2cc(C(=O)NC3CCOC(C)(C)C3)no2)c2ccccc12 (stereo unspecified) | 7 | 54* | 7 | -1 | 3 | -30 | 12*
CC(C)c1nnc(NC(=O)c2nc(S(=O)(=O)Cc3ccccc3F)ncc2Cl)s1 | . | 83* | . | 1 | 1 | -8 | 14*
CCC1=Nc2cc(C(=O)NCCN3CCCC3)ccc2Sc2ccccc21 | -6 | 38* | 1 | -1 | -2 | -2 | >38
COc1cccc(-c2c[nH]c(=O)[nH]c2=O)c1 | 2 | 2 | 3 | 0 | 2 | 3 | .
CC(C)(C)OC(=O)NCCCCCNC(=O)c1[nH]cnc1C(=O)Nc1ccccc1 | 1 | . | 1 | 1 | 3 | -5 | .
C[C@H](CO)N1C[C@H](C)[C@@H](CN(C)C(=O)Nc2ccc(C(F)(F)F)cc2)Oc2c(NS(=O)(=O)c3ccccc3)cccc2C1=O | 3 | . | 0 | -1 | 9 | -5 | .
COc1ccc(-c2csc(C(O)c3ccc(F)cc3)n2)cc1OC (stereo unspecified) | -12 | . | 0 | . | . | . | .
COc1cccc(CC(=O)N2CCC(n3nccc3NC(=O)C3CCOC3)CC2)c1 (stereo unspecified) | 3 | 0 | 1 | 4 | 1 | 3 | .
CC1(C(=O)NS(=O)(=O)C2CC2)CCCN(C(=O)c2cccc(OC(F)(F)F)c2)C1 (stereo unspecified) | 13 | . | 2 | . | . | . | .
Nn1c(Cc2ccccc2)n[nH]c1=S | -1 | 0 | 2 | 1 | 5 | 1 | .
Cc1ccc(-n2ncc3c2CC(C)(C)CC3NC(=O)C2CCOCC2)cc1 (stereo unspecified) | 3 | 2 | 5 | 3 | -15 | -6 | .
NS(=O)(=O)c1ccc(N/C=C\C(=O)c2cccc3ccccc23)cc1 | 27 | -3 | 1 | -1 | 8 | -3 | .
Cc1[nH]n(-c2ccccc2)c(=O)c1Sc1ccc(Cl)cc1 | 8 | 57* | -7 | 3 | -3 | 5 | 20*
N#CC(c1ccccc1)c1cnccn1 (stereo unspecified) | -14 | 33* | 2 | 1 | 0 | -1 | >38
Cc1ccc(OC(=O)c2cccc(S(=O)(=O)N3CCN(C)CC3)c2)c(Br)c1 | -5 | 8 | 0 | 2 | -12 | -6 | .
Cc1ccc(S(=O)(=O)/N=C2\C=C(Nc3cccc(C(=O)O)c3)C(=O)c3ccccc32)c(C)c1 | 19 | 82* | -7 | 1 | 12 | -179 | >38
CC(C)(C)c1ccc(CC(=O)N2CCC2(C)C(=O)NS(=O)(=O)c2cccc(F)c2)cc1 (stereo unspecified) | 5 | . | -1 | . | . | . | .
CCN(CC)S(=O)(=O)c1cc(NC(=O)c2ccc(-n3cncn3)c([N+](=O)[O-])c2)ccc1C | -2 | 1 | -2 | -4 | -11 | -8 | .
CC(=O)N(CCC(Cc1ccccc1)c1ccc2c(c1)OCO2)Cc1ccccc1F (stereo unspecified) | 2 | 36* | 5 | 2 | -3 | -5 | >38
CCN(Cc1ccccc1)C(c1ccc(C)cc1)c1nnnn1C(C)(C)CC (stereo unspecified) | 10 | 30* | 3 | 1 | 9 | 10 | >38
COc1cc(OC)nc(Nc2nc(C(N)Cc3ccc(F)cc3)cs2)n1 (stereo unspecified) | -3 | . | -1 | . | . | . | .
c1cc2cn[nH]c2cc1NC1CCCCCC1 | 21 | 89* | 14 | 1 | 12 | -23 | 16*
CCOC(=O)C1CCCN(C(=O)CN2C(=O)NC(C)(c3ccc4ccccc4c3)C2=O)C1 (stereo unspecified) | 2 | 10 | 2 | -2 | -11 | 5 | .
Cc1cccn2c(CNCC3(c4ccccc4)CCCC3)c(C(=O)N3CCOCC3)nc12 | -1 | 2 | 9 | 2 | -3 | 4 | >38
O=S1(=O)CC(N2CCC(Cc3ccccc3)CC2)CN1C1CCCC1 (stereo unspecified) | . | . | -1 | . | . | . | .
